The values below come from ChEMBL document CHEMBL1157539, “Thousands of chemical starting points for antimalarial lead identification” (Nature, 2010).

One may read the Inhibition as the percentage by which the read-out fell short of the control. Higher therefore signals a response far below the control.

This assay relates to HepG2. Put plainly: GSK_TCMDC: Percent inhibition of human HepG2 cell line. Test compounds present at 10uM. The format is functional.
With `O=C(Nc1ccc(-c2nc3ccccc3[nH]2)cc1)c1cccc(S(=O)(=O)N2CCCC2)c1`, the Inhibition was 0%.
`CC1CCCN(S(=O)(=O)c2cc(Br)cc3c2N(C(=O)C2CC2)CC3)C1` (stereo not given) displayed an Inhibition of 0%.
The value for `COc1ccc(-c2ccc(NC(=O)c3ccc(Cl)cc3)cc2)cc1CN(C)CCO.O=C(O)C(F)(F)F` was 43%.
The value for `CCOc1cc(C)ccc1C1CCN(CCCCNC(=O)c2cnc(-c3ccc(C(F)(F)F)cc3)[nH]2)CC1` was 16%; that for `Cc1ccc(S(=O)(=O)O)cc1.N=C(NCCc1c[nH]c2ccccc12)NCc1ccccc1Cl` was 16%; that for `Br.Cc1ccccc1OCCCON1C(=N)N=C(N)NC1(C)C` was 66%.
The figure for `Cl.FC(F)(F)c1ccc2c(NCCc3ccccc3)ccnc2c1` is 14%; for `CCCCCCNc1c2ccccc2nc2ccccc12.Cl` it is 24%; for `Cc1[nH]c(C)c(-c2csc3ccccc23)c(=O)c1Cl` it is 7%.
In turn, `CN1CCCN(Cc2ccc(-c3cccc(NC(=O)c4ccc(F)cc4)c3)cc2)CC1.O=C(O)C(F)(F)F` came in with an Inhibition of 29%.
The figure for `O=C(/C=C/c1ccc(-c2nc3ccc(Cl)cc3[nH]2)cc1)NCc1cccc(F)c1` is 1%; for `c1ccc(Oc2ccc(Nc3ccnc4cc(-c5cccc(CNCCN6CCOCC6)c5)ccc34)cc2)cc1` it is 12%; for `COc1ccccc1NC(=O)Nc1ccc(-c2ccc(-c3nc4cc(C(F)(F)F)ccc4[nH]3)cc2)cc1` it is 52%.
The figure for `Cc1[nH]c(C)c(-c2ccc(CCc3ccc(C(F)(F)F)cc3)nc2)c(=O)c1Cl` is 24%; for `Fc1ccc2[nH]c(-c3ccc(-c4ccc(CNCCc5cccnc5)cc4)s3)nc2c1.O=C(O)C(F)(F)F` it is 40%.
In turn, `CCOP(=O)(OCC)c1ccc(OC)c(-c2ccc[nH]2)c1` showed an Inhibition of 0%.
Take `COc1ccc(CNCCc2cccs2)cc1-c1cccc(S(=O)(=O)NCCN2CCCC2)c1.O=C(O)C(F)(F)F`: the Inhibition amounted to 56%.
The value for `COc1cccc(Nc2c(C(N)=O)cnc3ccc(-c4ccc([S+](C)[O-])cc4)cc23)c1.O=C(O)C(F)(F)F` (stereo not given) was 0%.
The value for `O=C(Nc1ccc(Cl)c(Cl)c1)C1CCC(=O)N1[C@@H](Cc1ccccc1)C(=O)NCCc1ccc(Cl)cc1` (stereo not given in full) was 3%; that for `O=C(NCCCCN1CCN(CC=Cc2ccccc2)CC1)c1ccc(NC(=O)c2cc(Cl)cc(Cl)c2)cc1` was 26%.
In turn, `COc1ccc2[nH]c(C)cc(=NN=Cc3ccccc3F)c2c1` gave an Inhibition of 3%.
Regarding `CC(CC(=O)NCC1(c2ccc(F)cc2Cl)CCOCC1)C(=O)c1ccc(Cl)cc1` (stereo not given), the Inhibition was 6%.
The figure for `Nc1nc2c(ncn2COC(COCc2ccccc2)COCc2ccccc2)c(=O)[nH]1.Nc1nc2ncn(COC(COCc3ccccc3)COCc3ccccc3)c2c(=O)[nH]1` is 18%.
The figure for `COc1ccc2ncc(F)c(CCN3CCC(CNCc4cccc5c4OCO5)CC3)c2n1.Cl` is 39%.
The value for `Nc1ncc(Cc2ccc3c(ccc4ccccc43)c2)c(N)n1` was 9%.
`Cc1cc(N[C@@H](Cc2ccccc2)C(=O)NC2CCCC2)nc(NCCCOC(C)C)n1.O=C(O)C(F)(F)F` yielded an Inhibition of 0%.
Regarding `O=C(Nc1ccc(-c2csc3nccn23)cc1)c1ccc(Cl)cc1`, the Inhibition amounted to 54%.
The value for `OC(c1cccc2ccccc12)C1CN(CCc2ccccc2)CCC1(O)c1ccccc1` (stereo not given) was 0%.
The figure for `Cc1cccc2nc(-c3cccc(-c4ccc(NC(=O)NCc5ccccc5)cc4)c3)[nH]c12` is 35%; for `CNC(=N)c1ccc(NC(=O)c2ccc(C(=O)Nc3ccc(C(=N)NC)cc3)cc2)cc1.Cl` it is 6%.
The value for `CC(C)Sc1nncc(-c2cnnc(SC(C)C)n2)n1` was 0%.
Turning to `CC(C)OC(=O)c1ccccc1S(N)(=O)=O`, the Inhibition is recorded as 0%.
The figure for `Br.CC1(C)N=C(N)N=C(N)N1OCC1COc2ccccc2O1` (stereo not given) is 56%; for `CCc1c[nH]c2c(N3CCCC3=O)cc(C(=O)N[C@@H](Cc3ccccc3)[C@H](O)CNC(C)(C)c3cccc(OC)c3)cc12` it is 0%; for `Cn1nccc1C(=O)NCCNCc1cccc(-c2ccc(-c3nc4ccccc4[nH]3)cc2)c1.O=C(O)C(F)(F)F` it is 19%.
As for `CCCn1cc2c(ccc3nc(N)nc(N)c32)n1`, the Inhibition is listed as 65%.
The value for `COc1ccc(CNCc2ccc(-c3ccc(-c4nc5cc(F)ccc5[nH]4)cc3)cc2)cc1.O=C(O)C(F)(F)F` was 70%; that for `Cc1c(C)c2c(c(C)c1O)CC[C@](C)(C(=O)N1CCC(CCN3CCC(c4c[nH]c5ccccc45)CC3)CC1)O2` was 31%.
The value for `Cc1cc(N[C@@H](Cc2ccccc2)C(=O)Nc2ccccc2)nc(Nc2ccccc2)n1.O=C(O)C(F)(F)F` was 8%; that for `O=C(O)C(F)(F)F.c1cc(-c2ccc(CNCCCN3CCOCC3)cc2)cc(-c2nc3ccccc3[nH]2)c1` was 26%.
